Experimental data from PubChem BioAssay AID1508642 (National Center for Advancing Translational Sciences (NCATS), 2021).
Out of some 43,000 compounds screened, about 200 (0.47%) were called active. Not shown: some 12% with an inconclusive outcome. Calls follow the shape of the dose curve; as a rule, active = well fitted cell-killing curve with a large enough effect; inconclusive = small, poorly fitted or top-dose-only effect, or effect the other way; inactive = flat fitted curve, though single readings scatter. The entries come from a sample that favours actives as a whole.

Assay: Cell viability qHTS assay in S16 Pmp22-F2sN cells; also: nearly all actives have a fitted effect of over 65% in size
Conditions: S16 Pmp22-F2sN Schwann cells (luciferase reporters placed in the Pmp22 gene) viability, CellTiter-Glo, 24 h; series mostly up to 57.5 µM; activity change, negative = cytotoxicity: at the top concentration
Description: Assay Provider: Jim Inglese Ph.D. National Center for Advancing Translational Science, National Institutes of Health, Rockville, MD CMT is a heterogeneous group of neurological disorders that affect approximately 1 in 2,500 people. In particular, the most common form of CMT, CMT1A is genetically linked to the duplication of the PMP22 gene which leads to Schwann cell overexpression, thus manifesting itself as a typical case of dose-sensitive diseases. To identify small molecule compounds that can mediate the expression of PMP22 we developed a phenotypic assay screening strategy by utilizing genome editing techniques to construct Schwann cell lines containing novel reporter technology to monitor the transcriptional or translational regulation of PMP22. For high sensitivity we use a bioluminescent reporter system embedded in the 3' UTR of the PMP22 gene (S16(c9) Pmp22-F2sN) to identify compounds that inhibit gene expression. […] We can further discriminate the effect of all transcriptionally active molecules on PMP22 translation or stability with an assay that incorporates a short NLuc peptide (HiBiT) at the C-terminus of expressed PMP22 (S16(f8) PMP22-HiBiT) allowing alpha complementation and luminescence detection of membrane-associated PMP22 protein. These assays were screened against the NCATS Sytravon Library Collection. Miniaturization of these assays to 1536-well plate format for quantitative high throughput screening (qHTS) yielded rich data sets immediately from the qHTS assay (S16(c9) Pmp22-F2sN), when compared with data from a cell viability assay (Cell TiterGlo) to identify compounds that decreased the output signals through cellular toxicity to streamline the selection process of actives for subsequent characterization using the HiBiT assay (S16(f8) PMP22-HiBiT).
Cell viability assay in S16 Pmp22-F2sN cells PROTOCOL TABLE (format as described by Inglese J, Shamu CE and Guy RK. 2007) SEQUENCE No. (e.g., 1, 2, 3, etc.); […] (e.g., Cells, Incubation, Reagent, etc.); VALUE and DESCRIPTION. 1. Cells. Add 500-1,000 cells in 4 uL in growth media (DMEM High Glucose, No Phenol Red media + 10% heat-inactivated FBS + 1% Pen/Strep supplemented media) per well into Greiner 1536-well white/solid bottom high base, TC-treated plates. 2. Compounds. Library compounds and controls added at 23nL per well, transferred by Pin Tool. 3. Incubation. Incubate plates at 37C, 5% CO2, 95% RH for 24 h. 4. Reagent. Add 3uL CellTiter-Glo per well of Greiner 1536-well plates. 5. Incubation. Incubate plates at room temperature for 15 min., protect from light. 6. Detector. FLuc luminescence measured using CCD-based camera (Viewlux). NOTES (numbers refer to Sequence numbers above; values are from representative experiments) 6. Luminescence Read: Clear filter; Exposure = 1 sec, Gain = High, Speed = Slow, Binning = 2X REFERENCES: 1. Inglese J, Shamu CE and Guy RK, Reporting data from high throughput screening of small molecule libraries, Nature Chemical Biology, 2007, 3(8): 438-441. doi.org/10.1038/nchembio0807-438 2. Yasgar A, Shinn P, Jadhav A, Auld DS, Michael S, Zheng W, Austin CP, Inglese J and Simeonov A, Compound Management for Quantitative High-Throughput Screening. J. Assoc. Lab. Auto., 2008, 13: 79-89. doi: 10.1016/j.jala.2007.12.004
% is scaled to controls: 0 for no effect and ±100 for the full control effect; potency is read from the fitted curve at half-maximal effect.

Row | SMILES | activity change, negative = cytotoxicity | Potency
1 | Cc1cccc(NC(=O)CSc2nc3c([nH]c4ccccc43)c(=O)n2-c2cc(C)cc(C)c2)c1 | 7.62% (inactive) | –
2 | CCC(=O)N1CCc2cc(CNS(=O)(=O)c3ccc(Br)s3)ccc21 | -3.99% (inactive) | –
3 | CCOC(=O)c1ccc(NC(=O)Cn2cc(S(=O)(=O)Cc3ccccc3F)c3ccccc32)cc1 | 12.9% (inactive) | –
4 | Cc1c(CNC2CCCCC2)c(C(=O)O)c(C)n1Cc1cccc(Cl)c1 | 22.4% (inactive) | –
5 | CCOc1ccccc1CNC(=O)c1cnc2c(-c3ccc(OCC)c(OCC)c3)c(C)nn2c1C | -2.71% (inactive) | –
6 | COc1ccc(OC)c(CNC(=O)CN2C(=O)CCn3nc(-c4cn(C)c5ccccc45)cc32)c1 | 2.98% (inactive) | –
7 | CN(C(=O)CSc1nnc(NC(=O)Nc2ccccc2)s1)c1ccccc1 | -10% (inactive) | –
8 | COc1ccc(Cl)cc1NC(=O)CCn1c(=O)c2cccn2c2ccccc21 | 8.71% (inactive) | –
9 | CSc1oc(-c2cccs2)nc1S(=O)(=O)c1ccc(Br)cc1 | -0.0965% (inactive) | –
10 | O=C(CCC1N=C2c3ccccc3N=C(SCc3ccccc3F)N2C1=O)NCCc1ccccc1 (configuration not stated) | 4.72% (inactive) | –
11 | COc1cccc(C(=O)NCc2ccc3c(c2)CCN3C(=O)c2ccncc2)c1 | -2.11% (inactive) | –
12 | O=C(CC1C(=O)N(c2ccccc2)C(=O)N1CCc1cccs1)Nc1ccc(F)cc1 (configuration not stated) | -17.5% (inactive) | –
13 | CCOc1ccccc1NC(=O)Cn1c2ncccc2c(=O)n1-c1ccc(C)c(C)c1 | 5.55% (inactive) | –
14 | Cc1c(NS(=O)(=O)c2ccc(Cl)cc2)c(=O)n(-c2ccccc2)n1C | 3.6% (inactive) | –
15 | COc1ccc(C2NC(=O)N(C)C3=C2C(=O)N(c2ccc(C(=O)O)cc2)C3)cc1 (configuration not stated) | 8.03% (inactive) | –
16 | CCCc1cc(=O)n2[nH]c(NCc3ccc(CC)cc3)nc2n1 | -6.76% (inactive) | –
17 | O=C(NCCc1ccc(Cl)cc1)c1ccc2c(c1)N(Cc1ccc(F)cc1)C(=O)CS2 | -25.4% (inactive) | –
18 | CCN1CCC(N(Cc2ccc(F)cc2)C(=O)Nc2cc(C)ccc2C)CC1 | -12.8% (inactive) | –
19 | Cc1cc(F)ccc1NS(=O)(=O)c1ccc(-n2cccn2)cc1 | -14.3% (inactive) | –

Row | SMILES | activity change, negative = cytotoxicity | Potency
20 | Cc1cccc(C)c1Nc1c(-c2ccccc2O)nc2ncccn12 | -10.5% (inactive) | –
21 | CCCNC(=O)C1CCN(c2nc3ccc(C)cc3[nH]2)CC1 | 12.1% (inactive) | –
22 | O=C(NCCCO)C(=O)Nc1c2c(nn1-c1ccc(F)cc1)CSC2 | -15.3% (inactive) | –
23 | Cc1ccc(NC(=O)c2oc3ccccc3c2NC(=O)Cc2cccs2)cc1 | 10.9% (inactive) | –
24 | COc1ccc(-c2nc(Cn3c(=O)cc(C)c4c(C)nn(-c5ccccc5)c43)c(C)o2)c(OC)c1 | 9.69% (inactive) | –
25 | CCN(CCCNC(=O)Cn1ncc2c3ccccc3n(C)c2c1=O)Cc1ccccc1 | 3.84% (inactive) | –
26 | O=C(CSc1n[nH]c(-c2ccccc2)n1)N1CCCCC1 | 3.55% (inactive) | –
27 | CCCSc1ncc(Cl)c(C(=O)Nc2sc3c(c2C(=O)NCCOC)CCCC3)n1 | 1.52% (inactive) | –
28 | COc1c(Cl)cc(Cl)cc1C(=O)Nc1cccc2cccnc12 | 3.69% (inactive) | –
29 | O=C(NCc1ccc(F)cc1)c1ccc(Cn2c(SCc3ccc(F)cc3)nc3cccnc32)cc1 | -1.3% (inactive) | –
30 | COc1ccc(N2CCN(S(=O)(=O)c3ccc(-c4coc(C)n4)cc3)CC2)cc1 | -6.43% (inactive) | –
31 | CCCNC(=O)CCC(=O)N1Cc2ccccc2Oc2ncccc21 | 0.274% (inactive) | –
32 | Cn1c(=O)[nH]c(=O)c2c1nc(NCCc1ccccc1)n2Cc1ccc(F)cc1 | -27.5% (inactive) | –
33 | CC(=O)c1ccc(NC(=O)COc2ccccc2-c2nc(-c3ccccc3)no2)cc1 | 3.1% (inactive) | –
34 | Cc1ccc(S(=O)(=O)n2nc(-c3ccc(Cl)cc3)nc2NCc2ccccc2)cc1 | -13.1% (inactive) | –
35 | CCOCCn1ccc2c(OCC(=O)NCc3ccc(C)cc3)cccc2c1=O | -27.9% (inactive) | –
36 | CN(CC(=O)Nc1ccccc1F)S(=O)(=O)c1ccc2c(c1)c(=O)n(C)c(=O)n2C | 15.6% (inactive) | –
37 | COc1ccc(CCNC(=O)CCCn2c(=O)c3ccccc3n(Cc3ccc(C)cc3)c2=O)cc1OC | 15.9% (inactive) | –
38 | COC(=O)c1ccccc1NC(=O)Cn1c(=O)n(-c2cccc(C(F)(F)F)c2)c(=O)c2c(C)c(C)sc21 | 0.489% (inactive) | –

Row | SMILES | activity change, negative = cytotoxicity | Potency
39 | COc1ccccc1CNc1ccc(-c2nc(-c3ccccc3C)no2)cc1[N+](=O)[O-] | -0.135% (inactive) | –
40 | CCOc1cccc2c1N[C@@H](c1ccc(C(=O)O)cc1)[C@H]1CC=C[C@@H]21 | -2.8% (inactive) | –
41 | CCOc1ccc(C(NC(=O)c2cc(OC)c(OC)c(OC)c2)c2cc(Cl)c3cccnc3c2O)cc1 (configuration not stated) | – | 1.78 µM (active)
42 | COc1ccc(-n2c(SC)nc3sc4c(c3c2=O)CCN(C(C)=O)C4)cc1 | 2.85% (inactive) | –
43 | COc1ccc(S(=O)(=O)n2nc(C)c(S(=O)(=O)N3CCCCCC3)c2C)cc1 | -8.85% (inactive) | –
44 | Cc1ccccc1C(=O)Nc1cc(C)c(O)c(-c2nc3ccccc3o2)c1 | 17% (inactive) | –
45 | Cc1ccc(C)c(N2CCN(C(=O)Cn3ncc4c(=O)oc5ccc(C)cc5c43)CC2)c1 | 4.69% (inactive) | –
46 | COc1ccccc1NC(=O)c1sc2nc(C)c(C(=O)Nc3ccc(Cl)cc3)c(-c3ccc(Br)cc3)c2c1N | – | 14.1 µM (active)
47 | CCN(CC)CCNC(=O)Cn1ncc2c3ccccc3n(Cc3ccccc3C)c2c1=O | -15.4% (inactive) | –
48 | CCC(Sc1nc2n[nH]c(C)c2c(=N)n1-c1ccccc1Cl)C(=O)N(CC)CC (configuration not stated) | -12.7% (inactive) | –
49 | COc1ccc(C)cc1NC(=O)C(=O)NCCc1sc(-c2cccc(C)c2)nc1C | 15.9% (inactive) | –
50 | CCNS(=O)(=O)c1ccc(NC(=O)CSc2nc(-c3ccco3)cc(C(F)(F)F)n2)cc1 | -17.6% (inactive) | –
51 | CCc1nnc(SCc2c(F)cccc2Cl)c2cc3sccc3n12 | 17.7% (inactive) | –
52 | CCOc1ccccc1CNCc1c(C(=O)O)c(C)n(Cc2ccc(C)cc2)c1C | -0.973% (inactive) | –
53 | COC(=O)c1ccc(NC(=O)CSc2n[nH]c(-c3ccccc3)n2)cc1 | 13.3% (inactive) | –
54 | Cn1ccc2cc(S(=O)(=O)N3CCCC(C(=O)NCc4ccccc4F)C3)ccc21 (configuration not stated) | -1.54% (inactive) | –
55 | COc1ccc(C(F)(F)F)cc1NC(=O)c1sc2nc(-c3cccs3)ccc2c1N | -23.1% (inactive) | –
56 | Cc1cccc(-n2ncc(C(=O)N3CCC(C)CC3)c2C2CCN(C(=O)OC(C)(C)C)CC2)c1 | -0.159% (inactive) | –
57 | CC(=O)Nc1cccc(NC(=O)CSc2nccn2Cc2ccc3c(c2)OCO3)c1 | 5.54% (inactive) | –
